High-throughput results (PubChem BioAssay)
ERG Ets-DNA blk: qHTS for Small Molecule Inhibitors of the ERG Ets/DNA interaction. fluorescence polarization, His-ERG Ets domain / labelled DNA. 370,000 tested, 0.028% active. Transcriptional regulator ERG (Homo sapiens), P11308. Potency, µM (top dose mostly 76.9 µM), most hits filed as inhibitors. AID 624246, 2012; active = well fitted inhibition curve with a large enough effect in the polarisation, with a control signal flat; inconclusive = small, poorly fitted or top-dose-only effect, or effect the other way, or a change in a side signal; inactive = no such curve, though single readings can be large or run the other way; the % refers to the polarisation;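 note: polarization taken with two DNA probes labelled with fluorescein and Texas red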
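His-tagged ERG Ets domain (1 uM in the protein solution; 300mM KCl, 50mM Tris-HCl, 1mM EDTA, 1mM DTT, pH 7.5) received compound, then a probe mix of 5 nM fluorescein-DNA and 100nM Texas-615-DNA. Fluorescence polarization was read for both dyes.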
DRD3 agonist: qHTS of D3 Dopamine Receptor Agonist: qHTS | D(3) dopamine receptor (Homo sapiens), P35462 | D3R DiscoveRx beta-arrestin cells, luminescence, 90 min | max activation, % | 410,000 tested, 0.58% active | AID 652048, 2013; in the data active = max activation above about 30%
Target sequence (P35462 whole entry, looked up): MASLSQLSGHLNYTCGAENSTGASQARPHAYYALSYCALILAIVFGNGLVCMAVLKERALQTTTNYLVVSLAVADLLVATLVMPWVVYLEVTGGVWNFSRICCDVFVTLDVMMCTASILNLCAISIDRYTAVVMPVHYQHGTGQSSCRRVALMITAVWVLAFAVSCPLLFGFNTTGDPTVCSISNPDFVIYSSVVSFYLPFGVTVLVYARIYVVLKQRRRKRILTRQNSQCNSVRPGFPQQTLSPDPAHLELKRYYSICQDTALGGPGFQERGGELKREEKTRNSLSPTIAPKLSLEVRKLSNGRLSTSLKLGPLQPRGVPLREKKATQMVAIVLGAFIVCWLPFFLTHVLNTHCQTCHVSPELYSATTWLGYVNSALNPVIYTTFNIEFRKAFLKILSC
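Agonist mode: compounds and dopamine controls were applied to plated cells for 90 min at 37 degrees C after an overnight attachment at 1500 cells/well. Luminescent read-out followed 30 - 60 minutes at room temperature with DiscoveRx detection reagent.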
D1 agonist: Allosteric Agonists of the Human D1 Dopamine Receptor: qHTS; D(1A) dopamine receptor (Homo sapiens), P21728; HEK293 T-REx D1 cells, calcium flux, agonist mode; activation, % at 2 µM; 360,000 tested, 1% active; AID 504660, 2011; in the data active = activation above about 30%
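Agonism was scored from calcium flux recorded over 180 s (1 read/s) after pintool compound addition, following a 10-cycle baseline. Cells were inducible force-coupled HEK293 TREx D1, plated overnight at 30 C and loaded with no-wash calcium dye.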
D1 potentiator: Potentiators of Human D1 Dopamine Receptor: qHTS | HEK293 TREx D1 cells, calcium flux, dopamine EC20 potentiation | potentiation, % at 10 µM | 360,000 tested, 0.036% active; in the data active = potentiation above about 30%
D1 antagonist: Antagonist of Human D 1 Dopamine Receptor: qHTS | D(1A) dopamine receptor (Homo sapiens), P21728 | HEK293 TREx D1 cells, calcium flux, dopamine EC80; stronger effect = lower value | activity change, negative = inhibition, % at 10 µM | 360,000 tested, 3.2% active | AID 504652, 2011; in the data active = activity change below about -30%
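HEK293 T-REx cells expressing inducible, force-coupled D1 receptor; no-wash Ca dye, 30–90 min RT. Cmpd → 180 s read at 1 Hz → EC80 DA → 180 s read.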
DRD3 antagonist: qHTS of D3 Dopamine Receptor Antagonist: qHTS. D(3) dopamine receptor (Homo sapiens), P35462. D3R cells, DiscoveRx beta-arrestin luminescence, antagonist mode; stronger effect = lower value. max response, negative = inhibition, %. 360,000 tested, 2.5% active; in the data active = max response below about -50%; inconclusive = no clear call, values can overlap the other calls
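Cells expressing the human receptor were seeded at 1500 cells/well, incubated overnight at 37 degrees C in 5% CO2, then exposed to library compounds with dopamine controls for 90 minutes at 37 degrees C before luminescent detection.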
Hits are given with their value; . = inactive; ? = inconclusive; / = no result shown; ! = not active in a repeat; [ ] = remark or other dose. This is a sample that favours compounds with a hit; in the whole collection about 6.1% have one here.

SMILES | ERG Ets-DNA blk | DRD3 agonist | D1 agonist | D1 potentiator | D1 antagonist | DRD3 antagonist
CC1Sc2ccc(C#N)cc2N(Cc2cccc(C(F)(F)F)c2)C1=O (stereo not given) | / | . | / | / | / | -51
CC1CCN(CCCNc2cc(NCCO)c([N+](=O)[O-])c3nonc23)CC1 | . | . | . | . | . | .
COc1cccc(C(=O)Nc2cccc(C(=O)NC3=NN(c4c(Cl)cc(Cl)cc4Cl)C(=O)C3)c2)c1 | . | . | . | . | . | ?
CCCCc1cc(=O)oc2cc(C)cc(OCC(=O)N3CCC(C(=O)O)CC3)c12 | . | . | . | . | . | .
CC(C)C[C@H]1CN([C@@H](Cc2ccc(O)cc2)CN2CCCC2CN2C(=S)NC[C@@H]2Cc2ccccc2)C(=S)N1CC1CCCCC1 (stereo not given in full) | / | . | / | / | / | -51
C=CCn1c(COc2ccc(OC)cc2)nc2ccccc21 | . | . | . | . | -35 | .
COc1cc2[nH]c(=O)n(C3CCCCC3)c(=O)c2cc1OC | . | . | . | . | . | .
O=[N+]([O-])c1ccc(Cl)cc1CN1CCCCCC1 | . | . | . | . | . | .
CCOc1ccc(N2C(=O)CC(SCCN)C2=O)cc1 (stereo not given) | . | . | . | . | . | ?
Cc1ccc(NC(=O)CSCC(=O)Nc2ccc(N3CCOCC3)c(Cl)c2)cc1 | . | . | . | . | -33.6 | .
CCOC(=O)c1ccc(NC(=O)CC2S/C(=N/N=C/c3c[nH]c4ccccc34)NC2=O)cc1 (stereo not given) | . | . | . | . | -36.4 | .
COC(=O)c1ccc(Oc2cc(C)nc(-n3nc(C)cc3C)n2)cc1 | . | . | / | / | / | -82
COC(=O)c1ccc(C(=O)Nc2ccc(C(C)C)cc2N)cc1 | . | . | . | . | -40.4 | .
CCN1CCN(c2ccc([N+](=O)[O-])c(Sc3nc4ccccc4[nH]3)c2)CC1 | . | . | . | . | . | -94
CCOC(=O)c1ccccc1NC(=O)c1c(-c2ccccc2)noc1C | . | . | 32 | . | . | /
CC(C)C(NC(=O)OC(C)(C)C)C(=O)NC(CCC(=O)OCc1ccccc1)C(N)=O (stereo not given) | . | . | . | . | . | .
O/N=C1\CCCC\C1=C/c1ccccc1 | . | . | . | . | . | .
COc1ccccc1NC(=O)c1cc2cc(Br)ccc2oc1=N | . | . | . | . | . | .
O=C(Nc1cccc(Cl)c1)c1c(NC(=O)C(F)(F)F)sc2c1CCCC2 | . | . | . | . | -35 | /
CC1CC(=O)N(CC(=O)Nc2ccc(Br)cc2)c2ccccc2S1(=O)=O (stereo not given) | . | . | . | . | . | .
Clc1ccccc1OCCCCN1CCCCC1 | . | . | . | . | . | -95
Cc1nn2c(NCCCN(C)C)c3c(nc2c1-c1ccccc1)CCC3 | . | . | . | . | . | .
COc1cccc(N2CC(C(=O)Nc3ccc(C(=O)OC(C)C)cc3)CC2=O)c1 (stereo not given) | . | . | . | . | -30 | .
CN(C)S(=O)(=O)c1cc(NC(=O)CN2CCN(c3ccccc3)CC2)ccc1Cl | . | 64 | . | . | . | .
COc1ccc(-c2nc(NC(=O)c3cc(C(C)(C)C)nn3C)sc2C)cc1 | . | 40 | . | . | . | .
SMILES | ERG Ets-DNA blk | DRD3 agonist | D1 agonist | D1 potentiator | D1 antagonist | DRD3 antagonist
Cc1ccc(OCCCCn2c(CO)nc3ccccc32)cc1 | . | . | . | . | -37 | .
COc1cccc(/C=N/NC(=O)CNC(=O)c2ccncc2)c1O | . | . | . | . | -41 | .
Cc1ccccc1OCC(O)Cn1c(=N)n(CCN2CCOCC2)c2ccccc21 (stereo not given) | . | . | . | . | -35! | .
COc1cnc(-c2ccccn2)nc1Sc1ccc(Cl)cc1 | . | . | . | . | . | -99
CCOc1ccc(CCn2c3c(c(=O)[nH]c2=O)C(NC(=O)c2cccc(F)c2)(C(F)(F)F)C(=O)N3)cc1OCC (stereo not given) | . | . | . | . | . | /
Cc1ccc2nc(Nc3ccc(F)cc3)c3nncn3c2c1 | . | . | . | . | . | .
COc1cc(OC)c(S(=O)(=O)N2CCN(C(=O)c3ccco3)CC2)cc1NC(C)=O | . | . | . | . | . | .
CCOC(=O)C1CCCN(C(=O)CSc2nnnn2C)C1 (stereo not given) | . | . | / | / | / | .
CCOc1ncccc1C(=O)OCC(=O)Nc1ccc(S(=O)(=O)N2CCOCC2)cc1 | . | . | . | . | . | .
CCOC(=O)N1CCN(c2c(N3CCN(c4ccccc4OC)CC3)c(=O)c2=O)CC1 | . | . | . | . | -32.6 | .
CC1(c2cccc(Br)c2)NC(=O)N(CC(=O)Nc2ccc3c(c2)OCO3)C1=O (stereo not given) | . | . | . | . | . | .
O=C(CSc1ccccc1F)NCCN1C(=O)CSC1=O | .[15.4 µM] | . | / | / | / | .
O=C(NC1CCCC1)c1ccc(CSc2nc3cccnc3n2Cc2ccc(F)cc2)cc1 | . | . | . | . | . | /
COCCNC(=O)CN(CCc1ccccc1)S(=O)(=O)c1ccc(Br)cc1 | . | . | . | . | . | .
COc1ccc(Nc2ncnc3c2cnn3-c2ccc(C)cc2)cc1Cl | . | . | . | . | -64.7 | /
O=C(Cc1ccccc1Cl)Nc1cccc(S(=O)(=O)N2CCCCCC2)c1 | . | . | . | . | . | .
CCOC(=O)c1cnc2c(Cl)cc(Cl)cc2c1NCCCN1CCOCC1 | . | . | . | . | . | .
CNC(=O)CN1C(=O)NC2(CCc3ccccc3C2)C1=O (stereo not given) | . | . | . | . | . | .
C/C(=N\NC(=O)c1nnn(-c2nonc2N)c1-c1ccc2c(c1)OCO2)c1ccc(C)cc1 | . | . | 104 | . | . | .
Cc1ccc(NS(=O)(=O)c2ccc(C(=O)N3CCCC(C(F)(F)F)C3)cc2)cc1 (stereo not given) | . | . | 69.8 | . | -61.7 | .
CCOC(=O)c1c(S(=O)(=O)NCC2CCN(CCc3cccs3)CC2)c(C)n(C)c1C | . | . | . | . | . | -83.4
Cc1ccnc2nc(C(=O)Nc3ccc4c(c3)OCO4)nn12 | / | . | . | . | . | .
O=C(O)c1cc(NS(=O)(=O)c2ccc3ccccc3c2)ccc1O | . | . | . | . | . | -108
C[C@@H]1CN([C@H](C)CO)C(=O)c2cc(NC(=O)Nc3cccc4ccccc34)ccc2O[C@H]1CN(C)Cc1ccc(C(F)(F)F)cc1 | . | . | / | / | / | .
CC(C)=CCC/C(C)=C/COc1c2ccoc2cc2oc(=O)ccc12 | / | / | 40 | . | . | /
CC1(C(=O)NS(=O)(=O)Cc2cccc(Cl)c2)CCN1C(=O)CCc1ccccc1 (stereo not given) | / | . | / | / | / | .
NC(=O)c1nsc(C(=O)N(c2ccc3c(c2)OCO3)C(C(=O)NCC2CCCO2)c2ccc(F)cc2)c1N (stereo not given) | . | . | . | . | -77 | .
Cc1cc(C)cc(NC(=O)Nc2nnc(N(C)C3CCCCC3)s2)c1 | . | . | . | . | . | /
CCOC(=O)c1cnc2c(ccc3ccccc32)c1Cl | . | . | . | . | -53 | .
